For eight compounds, growth inhibition results are on record in PubChem BioAssay (NCI).

Compounds without any hit were thinned out: in the full panel of roughly 79,000, 15% have a hit. A number with no mark means an inactive call. The source made the active and inactive calls. Cut-off read from the data, not from the text of the source: active = growth inhibition above about 70%; inactive = the rest.

Assay [1] can be described thus: NCI Yeast Anticancer Drug Screen. Data for the rad50 strain (AID 155).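 Note: 0% = growth of vehicle-only cultures of the same strain.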 The conditions noted are these: S. cerevisiae rad50 strain growth inhibition, stronger effect = higher value. In short, it runs like this:
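DNA repair mutant yeast, compound exposure, growth read-out; inhibition is taken relative to vehicle.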

Assay [2] in a line: NCI Yeast Anticancer Drug Screen. Data for the mec2-1 strain (AID 157). The conditions noted are these: S. cerevisiae mec2-1 strain, stronger effect = higher value. Put shortly:
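Cells of the genetically defined mec2-1 yeast strain are incubated with test compound. Inhibition of growth is calculated against vehicle-treated controls.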

Assay [3] in a line: NCI Yeast Anticancer Drug Screen. Data for the sgs1 mgt1 strain (AID 161).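 Note: 0% = growth of cultures given vehicle only.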 The conditions noted are these: S. cerevisiae sgs1 mgt1 strain, stronger effect = higher value. Put shortly: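 Test agents were incubated with a DNA-repair-mutant yeast strain. Growth was then read and compared against vehicle-treated controls.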
Assay [4] in a line: NCI Yeast Anticancer Drug Screen. Data for the cln2 rad14 strain (AID 165).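 Note: 0% = growth equal to vehicle treated cultures.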 The conditions noted are these: S. cerevisiae cln2 rad14 strain, stronger effect = higher value. Put shortly: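 The screen exposed genetically defined yeast (cln2 rad14) to test compounds and scored growth inhibition relative to vehicle-treated controls.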
Assay [5] is described as follows: NCI Yeast Anticancer Drug Screen. Data for the bub3 strain (AID 167). The conditions noted are these: S. cerevisiae bub3 mutant strain, stronger effect = higher value. In short, it runs like this: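 In this screen, a yeast mutant lacking normal mitotic checkpoint function is challenged with compound. Relative growth versus vehicle gives the inhibition value.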
The nature of assay [6]: NCI Yeast Anticancer Drug Screen. Data for the mlh1 rad18 strain (AID 175). The conditions noted are these: S. cerevisiae mlh1 rad18 strain growth inhibition, stronger effect = higher value. Put shortly: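 Compound-treated yeast growth, normalised to vehicle controls. Strain bears defined DNA repair mutations.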
The mark [7] stands for this setting: at 5.0 µM (retest, dose inferred, filed as 0.5).
[8] abbreviates: at 50.0 µM (retest, dose inferred, filed as 5.0).

As to `CCOC(=O)c1c(CN2CCNCC2)nc2ccc(Cl)cc2c1-c1ccccc1`, the growth inhibition was 30% in assay [1] (setting [7]); 30% in assay [1] (setting [8]); 29.4% in assay [1] (at 50.0 µM); 35% in assay [2] (setting [7]); 35% in assay [2] (setting [8]); 14.2% in assay [2] (at 50.0 µM). For the same compound, the growth inhibition was 26% in assay [3] (setting [7]); 26% in assay [3] (setting [8]); 68% in assay [3] (at 50.0 µM); 23% in assay [4] (setting [7]); 23% in assay [4] (setting [8]); 41.1% in assay [4] (at 50.0 µM). Moreover, the growth inhibition in assay [5] (setting [7]) is 29%; in assay [5] (setting [8]), 29%; in assay [5] (at 50.0 µM) it was 27.6%; in assay [6] (setting [7]), 32%; in assay [6] (setting [8]), 32%; in assay [6] (at 50.0 µM), 39.5%.

Consider `Fc1ccccc1-c1ncc(-c2ccccc2)o1`, for which the growth inhibition in assay [1] (setting [7]) was 65%; in assay [1] (setting [8]) it was 96% (active); in assay [1] (at 50.0 µM), 23.4%; in assay [2] (setting [7]), 60%; in assay [2] (setting [8]), 94% (active); in assay [2] (at 50.0 µM), 22.2%. Further, the growth inhibition is -14% in assay [3] (setting [7]); 60% in assay [3] (setting [8]); 51.8% in assay [3] (at 50.0 µM); 39% in assay [4] (setting [7]); 70% (active) in assay [4] (setting [8]); 13.7% in assay [4] (at 50.0 µM). The growth inhibition was 24% in assay [5] (setting [7]); 82% (active) in assay [5] (setting [8]); 16.7% in assay [5] (at 50.0 µM); 36% in assay [6] (setting [7]); 91% (active) in assay [6] (setting [8]); 4.3% in assay [6] (at 50.0 µM).

Take `CC(=O)Nc1nc([N+](=O)[O-])c(C(C)C)s1`: the growth inhibition in assay [1] (setting [7]) was 4%; in assay [1] (setting [8]) it was 1%; in assay [1] (at 50.0 µM), 10.1%; in assay [2] (setting [7]), -2%; in assay [2] (setting [8]), 4%; in assay [2] (at 50.0 µM) it was 10.6%. Moreover, the growth inhibition in assay [3] (setting [7]) was 3%; in assay [3] (setting [8]) it was 4%; in assay [3] (at 50.0 µM), -1.85%; in assay [4] (setting [7]) it was -6%; in assay [4] (setting [8]), -4%; in assay [4] (at 50.0 µM), 1.55%. Moreover, the growth inhibition is -3% in assay [5] (setting [7]); 9% in assay [5] (setting [8]); -7.8% in assay [5] (at 50.0 µM); 5% in assay [6] (setting [7]); 15% in assay [6] (setting [8]); 18.2% in assay [6] (at 50.0 µM).

As for `O=[N+]([O-])c1c(Cl)nc2ccccn12`, the growth inhibition is 2% in assay [1] (setting [7]); 26% in assay [1] (setting [8]); 14.4% in assay [1] (at 50.0 µM); 3% in assay [2] (setting [7]); 28% in assay [2] (setting [8]); 26.1% in assay [2] (at 50.0 µM). Further, the growth inhibition in assay [3] (setting [7]) was 2%; in assay [3] (setting [8]), 27%; in assay [3] (at 50.0 µM), 31.1%; in assay [4] (setting [7]), 2%; in assay [4] (setting [8]), 15%; in assay [4] (at 50.0 µM) it was -0.55%. For the same compound, the growth inhibition in assay [5] (setting [7]) was 0%; in assay [5] (setting [8]) it was 14%; in assay [5] (at 50.0 µM) it was -2.05%; in assay [6] (setting [7]) it was 2%; in assay [6] (setting [8]), 26%; in assay [6] (at 50.0 µM) it was 70.5% (active).

As for `CCCCCCC(C(=O)OCC)N1C(=O)c2ccccc2S1(=O)=O` (centres undefined), the growth inhibition in assay [1] (setting [7]) was -3%; in assay [1] (setting [8]) it was 36%; in assay [1] (at 50.0 µM), 2.55%; in assay [2] (setting [7]), -5%; in assay [2] (setting [8]), 10%; in assay [2] (at 50.0 µM), 21.7%. For the same compound, the growth inhibition in assay [3] (setting [7]) is -4%; in assay [3] (setting [8]) it was 65%; in assay [3] (at 50.0 µM) it was 30.5%; in assay [4] (setting [7]), -3%; in assay [4] (setting [8]) it was 16%; in assay [4] (at 50.0 µM), 12.2%. Also, the growth inhibition was 10% in assay [5] (setting [7]); 55% in assay [5] (setting [8]); 88.5% (active) in assay [5] (at 50.0 µM); 5% in assay [6] (setting [7]); 36% in assay [6] (setting [8]); 61.9% in assay [6] (at 50.0 µM).

`C=C[C@]1(C)C=C2C(O)CC3C(C)(C)CCC[C@]3(CO)C2CC1` (some centres undefined): the growth inhibition in assay [1] (setting [7]) was 8%; in assay [1] (setting [8]), 99% (active); in assay [1] (at 50.0 µM), 99.2% (active); in assay [2] (setting [7]), 13%; in assay [2] (setting [8]) it was 100% (active); in assay [2] (at 50.0 µM), 99.6% (active). The growth inhibition in assay [3] (setting [7]) is 17%; in assay [3] (setting [8]), 97% (active); in assay [3] (at 50.0 µM), 99.5% (active); in assay [4] (setting [7]), 13%; in assay [4] (setting [8]), 99% (active); in assay [4] (at 50.0 µM), 99.3% (active). The growth inhibition in assay [5] (setting [7]) was 4%; in assay [5] (setting [8]) it was 99% (active); in assay [5] (at 50.0 µM), 99.5% (active); in assay [6] (setting [7]), 26%; in assay [6] (setting [8]), 99% (active); in assay [6] (at 50.0 µM) it was 99.2% (active).

As for `CCN(CC)C(=S)Sc1nc2ccccc2s1`, the growth inhibition in assay [1] (setting [7]) is -3%; in assay [1] (setting [8]), 88% (active); in assay [1] (at 50.0 µM), 34.2%; in assay [2] (setting [7]), -2%; in assay [2] (setting [8]), 87% (active); in assay [2] (at 50.0 µM), -12.1%. Besides, the growth inhibition in assay [3] (setting [7]) is 0%; in assay [3] (setting [8]) it was 95% (active); in assay [3] (at 50.0 µM), 16.7%; in assay [4] (setting [7]), -7%; in assay [4] (setting [8]) it was 13%; in assay [4] (at 50.0 µM), -54.5%. For the same compound, the growth inhibition in assay [5] (setting [7]) is 24%; in assay [5] (setting [8]), 91% (active); in assay [5] (at 50.0 µM), 68.1%; in assay [6] (setting [7]), 5%; in assay [6] (setting [8]), 63%; in assay [6] (at 50.0 µM), 18.4%.

As for `CC(C)CCC[C@@H](C)[C@H]1CC[C@H]2[C@@H]3CC=C4N5CCCN=C5CC[C@]4(C)[C@H]3CC[C@]12C`, the growth inhibition is 2% in assay [1] (setting [7]); 98% (active) in assay [1] (setting [8]); 98% (active) in assay [1] (at 50.0 µM); -20% in assay [2] (setting [7]); 99% (active) in assay [2] (setting [8]); 98.7% (active) in assay [2] (at 50.0 µM). Further, the growth inhibition was -15% in assay [3] (setting [7]); 89% (active) in assay [3] (setting [8]); 98.5% (active) in assay [3] (at 50.0 µM); 0% in assay [4] (setting [7]); 54% in assay [4] (setting [8]); 98.2% (active) in assay [4] (at 50.0 µM). The growth inhibition in assay [5] (setting [7]) was 0%; in assay [5] (setting [8]), 97% (active); in assay [5] (at 50.0 µM), 98.2% (active); in assay [6] (setting [7]) it was -8%; in assay [6] (setting [8]), 98% (active); in assay [6] (at 50.0 µM) it was 97.9% (active).
